Source: PubChem BioAssay
Calls of active or inactive are those of the source.

experiment: S. cerevisiae RM11-1a growth modifiers, primary screen, strain RM11-1a, OD600, basal, 24 h (AID 1177); details: OD600, 24 h, higher = more signal, called active from +8 up or from −8 down;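 further: cultures grown under basal conditions with no added stressor; test concentration not given here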

z-score, inactive:
COCCCNC(=O)[C@@]1(Cc2ccccc2I)c2ccccc2C(=O)N(Cc2ccccc2OC)[C@H]1c1ccc(CO)cc1 1.06
COCCCNC(=O)[C@@]1(Cc2ccccc2I)c2ccccc2C(=O)N(C2CCCCC2)[C@H]1c1ccc(CO)cc1 -0.244
O=C1C2C=CC(C(O)C3CCCCC3)N(Nc3ccccc3F)C2C(=O)N1c1ccccc1 (stereo unspecified) -0.375
COC(=O)C1(CC(C)C)C=C2C(=C(C)C(=O)C2C)CN1 (stereo unspecified) 0.386
CCOC(=O)C=C1C[C@@H](c2cccc([N+](=O)[O-])c2)O[C@@H](c2cccc([N+](=O)[O-])c2)O1 1.79
CC(C)Cc1ccc(CN2CC[C@@H](NC(=O)c3ccccc3)C2)cc1 2.05
COc1ccc(CCNC(=O)[C@@]2(c3ccc([N+](=O)[O-])cc3)CC(=O)N(C3CCCCC3)[C@@H]2c2ccc(CO)cc2I)cc1 1.86
COC(=O)[C@]1(Cc2ccccc2N=[N+]=[N-])N=C(c2ccc(OCCCO)cc2)O[C@@H]1c1ccccc1CN=[N+]=[N-] 1.94
C=C(C(=O)CC[C@@H](OC(=O)c1ccccc1-c1ccccc1C(=O)O)c1ccc(OCCO)cc1)C(C)C -0.718
CC(C)[Si]1(C(C)C)OCc2cc(-c3ccc(-c4ccc(Cl)c(Cl)c4)o3)nc(-c3ccc(Oc4ccccc4)cc3)c21 1.95
O=C1C2C=CC(C(O)c3ccccn3)N(Nc3ccc([N+](=O)[O-])cc3)C2C(=O)N1c1ccccc1 (stereo unspecified) -0.841
O=C1OC[C@@H](c2ccccc2)n2cc(/C=C/c3ccccc3)cc21 0.561
CC[C@@H](O[Si](C#C[Si](C(C)C)(C(C)C)C(C)C)(C(C)C)C(C)C)c1cn([C@H](C)c2ccccc2)nn1 0.887
O=C1OCCC/C=C\[C@H]2OC34C=CCN(Cc5ccccc5)C(=O)[C@H]3N(CCO)C(=O)[C@@H]4C12 (stereo partly specified) -0.23
COc1ccc(C(=O)Nc2cccc(CN3C(=O)[C@]4(O[C@H](CC(=O)N(CCO)Cc5ccccc5)[C@@H]([Si](C)(C)c5ccc(OC)cc5)[C@@H]4C)c4ccccc43)c2)cc1 3.54
COC(=O)[C@@]1(Cc2ccc(F)cc2)[C@H]2c3cc(C(=O)N4CCCC4)n(CCc4c[nH]c5cc(F)ccc45)c3C[C@H]2CN1C(=O)c1ccccc1 0.335
